Source: PubChem BioAssay (NCATS)
Inconclusive results are not listed. Some of the results follow. Activity calls are given as the source filed them. Calls follow the shape of the dose curve; as a rule, active = well fitted inhibition curve with a large enough effect; inconclusive = small, poorly fitted or top-dose-only effect; inactive = flat fitted curve, though single readings scatter.

Assays:
3D7 = assay: qHTS profiling for inhibitors of Plasmodium falciparum proliferation (AID 504749); conditions: P. falciparum in erythrocytes, SYBR Green DNA, 72 h; series mostly up to 28.7 µM
Procedure, shortened: (§1)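 Fluorescence of SYBR Green-bound parasite DNA, read at 485/535 nm, served as the growth measure. Infected erythrocytes were cultured with compound 72 h; artemisinin (0.29 uM) and DMSO wells defined the normalization range.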

CP217 = assay: as above; conditions: P. falciparum in erythrocytes, SYBR Green DNA, 72 h; series mostly up to 28.7 µM
Procedure, shortened: as §1

CP250 = assay: as above; conditions: P. falciparum in erythrocytes, SYBR Green DNA, 72 h; series mostly up to 28.7 µM
Procedure, shortened: as §1

CP260 = assay: as above; conditions: P. falciparum in erythrocytes, SYBR Green DNA, 72 h; series mostly up to 28.7 µM
Procedure, shortened: as §1

CP265 = assay: as above; conditions: P. falciparum in erythrocytes, SYBR Green DNA, 72 h; series mostly up to 28.7 µM
Procedure, shortened: as §1

CP286 = assay: as above; conditions: P. falciparum in erythrocytes, SYBR Green DNA, 72 h; series mostly up to 28.7 µM
Procedure, shortened: as §1

DIV14 = assay: as above; conditions: P. falciparum in erythrocytes, SYBR Green DNA, 72 h; series mostly up to 28.7 µM
Procedure, shortened: as §1

ECU = assay: as above; conditions: P. falciparum in erythrocytes, SYBR Green DNA, 72 h; series mostly up to 28.7 µM
Procedure, shortened: as §1

N140 = assay: as above; conditions: P. falciparum in erythrocytes, SYBR Green DNA, 72 h; series mostly up to 28.7 µM
Procedure, shortened: as §1

P93_24 = assay: as above; conditions: P. falciparum in erythrocytes, SYBR Green DNA, 72 h; series mostly up to 28.7 µM
Procedure, shortened: as §1

PAD = assay: as above; conditions: P. falciparum in erythrocytes, SYBR Green DNA, 72 h; series mostly up to 28.7 µM
Procedure, shortened: as §1

PC15 = assay: as above; conditions: P. falciparum in erythrocytes, SYBR Green DNA, 72 h; series mostly up to 28.7 µM
Procedure, shortened: as §1

SC27B = assay: as above; conditions: P. falciparum in erythrocytes, SYBR Green DNA, 72 h; series mostly up to 28.7 µM
Procedure, shortened: as §1

TAB165 = assay: as above; conditions: P. falciparum in erythrocytes, SYBR Green DNA, 72 h; series mostly up to 28.7 µM
Procedure, shortened: as §1

[1] = molecular target: Fructose-bisphosphate aldolase A (Oryctolagus cuniculus) (UniProt P00883); assay: qHTS Assay for Inhibitors of Fructose-1,6-bisphosphate Aldolase from Giardia Lamblia: Rabbit FBPA Selectivity (AID 2794)
Procedure, shortened: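 Room-temperature coupled fluorescence assay using rabbit aldolase. Steps: coupling enzymes, compound (up to 57.5 uM final), 10 min; substrate plus detection reagent, 20 min; read 525/598 nm.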

Measured: Potency
Also: nearly all actives have a fitted effect of over 60% in size.

Fructose-bisphosphate aldolase A (Oryctolagus cuniculus), sequence (P00883 whole entry, looked up): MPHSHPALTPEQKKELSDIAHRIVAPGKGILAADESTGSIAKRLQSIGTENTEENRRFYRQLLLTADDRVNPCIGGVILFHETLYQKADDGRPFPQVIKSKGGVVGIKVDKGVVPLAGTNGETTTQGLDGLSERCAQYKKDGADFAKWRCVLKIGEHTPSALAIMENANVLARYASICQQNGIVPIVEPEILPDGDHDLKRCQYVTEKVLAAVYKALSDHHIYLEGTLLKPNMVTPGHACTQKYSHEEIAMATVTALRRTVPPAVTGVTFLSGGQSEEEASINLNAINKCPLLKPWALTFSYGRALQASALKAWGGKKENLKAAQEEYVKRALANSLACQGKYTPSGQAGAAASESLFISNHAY

Cc1c(C(=O)O)c(O)cc2c1C(=O)c1c(O)c([C@H]3O[C@H](CO)[C@@H](O)[C@H](O)[C@H]3O)c(O)c(O)c1C2=O
not listed: [1]
inactive: all other assays above

Cc1cnc(NC(=O)c2ccccn2)s1
inactive: [1]
